This is an account of results in PubChem BioAssay AID1508625 (Wald Lab, School of Medicine, Case Western Reserve …, 2021).

The test is described as follows: enhancers of NK cell killing of ovarian tumor cells, primary screen, imaging, OVCAR3, primary NK cells, calcein-AM imaging (AID 1508625).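 Further: compound given to NK cells 16 h before adding targets at 1.5 to 1 ratio.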 As to conditions: OVCAR3 lysis by primary NK cells, at 5 µM; z-score: measured here: robust Z-score, single-point normalisation.

For `CCOc1ccc2cc(C3=NN(C(=O)CCC(=O)O)C(c4ccc(Br)cc4)C3)c(Cl)nc2c1` (centres undefined), the corrected activity, negative = more killing is -2.89% and the z-score is -1.55.
Turning to `N#Cc1c(SCC(=O)c2ccccc2)nsc1SCC(=O)c1ccccc1`, the corrected activity, negative = more killing is -5.48% and the z-score is -2.94.
For the molecule `O=[N+]([O-])c1ccc(C=Nn2c(CO)nc3ccccc32)cc1`, the corrected activity, negative = more killing is -5.03% and the z-score was -1.6.
For `CN1CCc2c(sc3c2C(=O)NC(c2cccc(OCc4ccccc4)c2)N3)C1` (centres undefined) the same measures were -3.2% and -0.991.
For `Cc1cc(C)c2oc(-c3ccc(C)c(N=Cc4cccc([N+](=O)[O-])c4O)c3)nc2c1` the same measures were -14.1% and -2.97.
Regarding `CC(=O)c1cccc(NC(=O)COc2ccccc2C)c1`, the corrected activity, negative = more killing is -1.74% and the z-score was -0.9.
For `CN1C(=O)c2ccccc2C(C(=O)NCCCN2CCCCCC2)C1c1cccs1` (centres undefined) the same measures were -5.67% and -1.41.
Consider `CCOc1ccc2nc(SCC(=O)NC3CC3)sc2c1`, for which the corrected activity, negative = more killing was -5.49% and the z-score is -1.7.
Take `CN(C)S(=O)(=O)c1ccc(C(O)=C2C(=O)C(=O)N(Cc3cccnc3)C2c2ccc(Cl)cc2)cc1` (centres undefined): the corrected activity, negative = more killing was -2.24% and the z-score is -0.973.
For `COc1ccc(N2CCN(C(=O)c3ccc4ccccc4n3)CC2)cc1`, the corrected activity, negative = more killing is -1.53% and the z-score was -0.85.
Regarding `Cc1cc(NC(=O)CSc2nc3ccc(Br)cc3c3nc4ccccc4n23)no1`, the corrected activity, negative = more killing was -5.14% and the z-score is -1.36.
Regarding `CCCCOc1ccc(C(=O)N2N=C(C)CC2(O)C(F)(F)F)cc1` (centres undefined), the corrected activity, negative = more killing is -6.48% and the z-score was -2.66.
For `COc1cc(OC)c(C=C2C(=O)NC(=S)N(c3ccc(Cl)cc3)C2=O)cc1Br` the same measures were -2.07% and -1.07.
Take `Cc1ccc(C(=O)CC2(O)C(=O)N(C(C)C)c3ccccc32)c(C)c1` (centres undefined): the corrected activity, negative = more killing was -3.79% and the z-score is -1.13.
For the molecule `COC(=O)c1ccc(Sc2ccc(C)cc2)c([N+](=O)[O-])c1`, the corrected activity, negative = more killing was -2.5% and the z-score was -0.675.
On to `COc1ccccc1C1C(=C(O)c2ccccc2)C(=O)C(=O)N1CC(C)O` (centres undefined), for which the corrected activity, negative = more killing is -4.26% and the z-score is -1.62.
As to `Cc1cc(C)n(C(=O)c2ccc(S(=O)(=O)N3CCCCCC3)cc2)n1`, the corrected activity, negative = more killing was -2.63% and the z-score was -1.46.
Consider `Nc1cc(OC(=O)c2cccs2)nn1S(=O)(=O)c1ccccc1`, for which the corrected activity, negative = more killing was -4.31% and the z-score is -1.37.
For `Cc1ccc(Cn2c3[n+](c4ccccc42)CC(O)CS3)cc1` (centres undefined) the same measures were -3% and -1.55.
For `COCCCNCCOc1c(Cl)cc(C)cc1Br`, the corrected activity, negative = more killing was -4.25% and the z-score is -1.58.
For `O=C(Nc1ccc(N2CCN(Cc3ccccc3Cl)CC2)cc1)c1ccco1` the same measures were 1.61% and 0.895.
As to `COc1ccc(C2=NN(c3nc(-c4ccc(OC)c(F)c4)cs3)C(c3ccco3)C2)cc1` (centres undefined), the corrected activity, negative = more killing was -2.68% and the z-score is -1.01.
With `O=C(NN=Cc1cccc2ccccc12)c1cncc(Br)c1`, the corrected activity, negative = more killing is -7.56% and the z-score is -2.98.
For `COc1ccc(OC)c(C2Nc3ccccc3NC3=C2C(=O)CC(C)(C)C3)c1` (centres undefined) the same measures were -5.96% and -1.85.
Turning to `COc1cc(NS(=O)(=O)c2ccc(NC(=O)c3ccc(OC)c(OC)c3)cc2)ncn1`, the corrected activity, negative = more killing was -3.26% and the z-score is -1.01.
Take `CCOc1ccc(-n2c(SCc3ccccc3Cl)nc3c(c2=O)SCC3)cc1`: the corrected activity, negative = more killing was -3.11% and the z-score was -0.774.
`CCCCC1CC(CN2C(=O)NC(C)(C)C2=O)OC1=O` (centres undefined): the corrected activity, negative = more killing is -2.13% and the z-score is -0.811.
